Screens (PubChem)
Sampled rows, rich in hits. Any-hit rate of the full collection: about 7.3%.
AmpC no deterg: blocks E. coli AmpC beta-lactamase in detergent-free assay. Potency, µM (series often up to 57.1 µM), for the others: at the top dose activity change, negative = inhibition, hits mostly inhibitors. AmpC nitrocefin hydrolysis, absorbance 480 nm, 0.0001% Triton. 0.52% of 330,000 active. AID 485341;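 also: potency is read from the fitted curve at half-maximal effect; plate controls were no compound for no effect and no enzyme for full effect; nearly all actives have a fitted effect of over 20% in size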
Target sequence (P00811 whole entry, looked up): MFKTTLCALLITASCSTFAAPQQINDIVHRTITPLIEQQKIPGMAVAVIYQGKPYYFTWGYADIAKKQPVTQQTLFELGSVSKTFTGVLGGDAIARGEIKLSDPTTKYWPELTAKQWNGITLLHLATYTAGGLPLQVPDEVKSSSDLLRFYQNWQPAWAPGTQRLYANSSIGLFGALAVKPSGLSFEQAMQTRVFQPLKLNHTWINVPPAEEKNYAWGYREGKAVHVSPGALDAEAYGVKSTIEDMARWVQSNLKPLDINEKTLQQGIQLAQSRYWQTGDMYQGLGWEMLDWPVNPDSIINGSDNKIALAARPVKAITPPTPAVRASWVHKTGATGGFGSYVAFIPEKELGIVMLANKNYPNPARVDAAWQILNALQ
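20 mM phosphate pH 7.0 + 0.01% (detergent screen) or 0.0001% Triton X-100; 5.3 nM AmpC reagent; cpd preinc 15 min RT; nitrocefin (800 uM stock) to start; A480 q20 s × 4 min; Activity was normalised to no-enzyme and no-compound control wells.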
AmpC detergent: AmpC beta-lactamase inhibition with detergent present; P00811; AmpC hydrolysis of nitrocefin, absorbance 480 nm, 0.01% Triton; Potency, µM (series often up to 114 µM), without a hit: top-dose activity change, negative = inhibition, usual class: inhibitors; 0.041% of 370,000 active;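 also: potency is read from the fitted curve at half-maximal effect; 0% = no-compound wells and -100% = no-enzyme wells; nearly all actives have a fitted effect of over 25% in size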
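AmpC (5.3 nM in the dispensed reagent) in 20 mM phosphate pH 7.0 with 0.01% (detergent screen) or 0.0001% Triton X-100 was preincubated with compounds for 15 min at room temperature. Nitrocefin was then added from an 800 uM solution, and hydrolysis was followed at 480 nm.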
HCV inh: inhibitors of hepatitis C virus infection; 3.4% of 340,000 active; Huh7.5.1 HCVcc-Cre infection, luciferase reporter, 44 h; Potency, µM (highest dose often 41.8 µM), inactives show at the highest dose activity change, negative = inhibition, actives largely listed as inhibitors; also: potency is read from the fitted curve at half-maximal effect
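A cell-based infection assay in which seeded cells (1,000 per well) receive test compound after 4 h, are inoculated with HCVcc-Cre at approximately 0.5 moi, and are incubated 44 h before luminescence detection.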
FMDV inh: blocks foot and mouth disease virus; 1.2% of 410,000 active; Potency, µM (top dose mostly 57.9 µM), without a hit: top-dose activity change, negative = inhibition, usual class: inhibitors; FMDV antiviral cell-based qHTS; calls by dose curve; tested in HEK293T cells; also: read-out not given here; potency is read from the fitted curve at half-maximal effect; nearly all actives have a fitted effect of over 45% in size
HCMV antiviral: inhibitors of human cytomegalovirus. activity change, negative = inhibition, % at 57.5 µM. 4.5% of 410,000 active. HFF cells, HCMV-luciferase reporter, 72 h; stronger effect = lower value. AID 1259415; in the data active = activity change below about -60%; inconclusive = no clear call, values can overlap the other calls; inactive = above about -39%
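Two compound doses tested in HFFs infected with HCMV-luciferase, MOI 1 PFU/cell, 72 h at 37C. Lysate luminescence read with OneGlo; data normalized against buffer-only and 10uM Salinomycin inhibitor controls.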
Numbers without * were called inactive; u = inconclusive; x = no result shown. Unless noted, calls follow the shape of the dose curve; as a rule, active = well fitted curve in the direction sought with a large enough effect; inconclusive = small, poorly fitted or top-dose-only effect, or another doubt; inactive = no such curve, though single readings can be large; an effect the other way counts as inactive or inconclusive. Unless noted, % is scaled to controls: 0 for no effect and ±100 for the full control effect.

SMILES | AmpC no deterg | AmpC detergent | HCV inh | FMDV inh | HCMV antiviral
Cc1cc2nc(-c3ccc4c(c3)CCC4)ccn2n1 | -7% | -6% | -5% | 20% | u
COc1ccc(C)c2sc(NC(=O)C3CC3)nc12 | -5% | u | -16% | 8% | 47
CCN(CC)CCN1CNC(=S)N(c2ccccc2OC)C1 | -15% | 4% | 20% | 0% | -65*
Cc1ccc(-c2nnc(SCC(=O)N(C)C)nc2-c2ccc(C)cc2)cc1 | 116% | -13% | -13% | 27% | -60*
COc1cc(OC)cc(C(=O)N[C@H](C(=O)Nc2cc(C)cc(C)c2)C(C)C)c1 | -8% | 3% | u | 6% | -76*
O=C(Nc1ccccc1Cl)N1CCCN(c2nc(-c3ccccc3)ns2)CC1 | -21% | 6% | u | u | u
Cc1cccc2cc(C#N)c(SCC(=O)NNC(=O)Cc3ccccc3)nc12 | -4% | -2% | -22% | 0% | -63*
Cc1cccc(-n2c(C)nc3cc(C(=O)NCC4CCCO4)ccc32)c1 (stereo not given) | 34% | u | 7% | 16% | -64*
Cc1nn(Cc2c(F)c(F)c(F)c(F)c2F)c(C)c1NC(=O)c1ccc(COc2ccccc2Cl)cc1 | -1% | 4% | 2% | -25% | -5
COc1cccc(CN(C)C(=O)CCN(c2ccccc2)S(=O)(=O)c2ccc(C)cc2)c1OC | 91% | -7% | 11µM* | -28% | -32
O=C(c1ccc(-c2ccc(Cl)cc2)o1)N1CCN(S(=O)(=O)c2cccs2)CC1 | -9% | -6% | u | -22% | -61*
Cc1cc(NC(=O)c2ccco2)sc1C | -13% | 6% | u | 19% | -6
N#Cc1nc(-c2ccccc2Cl)oc1NCC1CCCO1 (stereo not given) | -1% | -2% | 13µM* | -7% | 26
O=C(NCc1ccco1)c1ccc(Cl)c(S(=O)(=O)N2CCc3ccccc32)c1 | -11% | -14% | u | u | -82*
CCOc1ccccc1N(CC(=O)NC1CCCCC1)S(=O)(=O)c1ccc(C)cc1 | 61% | -3% | -13% | 15% | -77*
COc1ccc(CCNC(=O)C(NS(=O)(=O)c2cccc3nsnc23)C(C)C)cc1OC (stereo not given) | -14% | 8% | -2% | 10µM* | -8
COCC(C)NC(=O)CCS(=O)(=O)c1nc(-c2ccc(OC)cc2)cc(C(F)(F)F)n1 (stereo not given) | -9% | 0% | u | 32µM* | -104*
Cc1ccc(NC(=O)c2ccc(Cl)c(S(=O)(=O)N3CCc4ccccc43)c2)nc1 | x | x | u | -27% | -79*
COc1ccccc1NC(=O)c1ccc2oc(=O)c(S(=O)(=O)c3ccccc3)cc2c1 | x | 16% | x | 28µM* | 15
CC(=O)c1ccc(-c2cccc([C@H]3[C@@H]4C=CC[C@@H](C)[C@@H]4C(=O)N3Cc3ccccc3)c2)cc1 | 11% | x | 11µM* | -3% | -7
O=C(Nc1ccc(Cl)cc1)P(=O)(O)c1ccccc1 | x | x | 10% | -7% | 2
c1ccc(Cn2nnc3c(N4CCOCC4)ncnc32)cc1 | 1% | u | 13% | -19% | u
CCSc1ccc2nnc(-c3ccc(F)cc3)n2n1 | 0.4µM* | 3% | u | -14% | u
c1cncc(OC2CCN(Cc3ccc4c(c3)CN(Cc3ccc5c(c3)OCCO5)CCO4)CC2)c1 | x | x | x | -19% | x
CCN(CC)C(=O)C1=C(C)N(CCCN2CCCC2=O)C(=O)C(CC(=O)NCc2cccc3ccccc23)C1 (stereo not given) | x | x | x | -11% | 1
CCOC(=O)c1ccc(NC(=O)c2ccccc2)cc1 | 10µM* | u | u | x | -21
Cc1ccc(NC(=O)Nc2nc3ccccc3s2)cc1NC(=O)Nc1nc2ccccc2s1 | -43% | -14% | 14µM* | 4% | -74*
